In the library only some 4% were active in any assay of this set; here they are far more common.
PAX8 inh HTS – inhibitors of PAX8 transcriptional activity in RMG-I cells; RMG-I TPO-luciferase reporter, SteadyGlo, 24 h; inhibition, % at 12.6 µM; 1.2% of 360,000 active; AID 652154;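 active = mean replicate inhibition at least 60% with every replicate also reaching 60%; inconclusive = only one of the two criteria is met; inactive = mean below 60% and not all replicates reaching 60%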;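 note: luciferase light reporting Pax8 driven TPO promoter activity; plate controls were median of neutral control wells for no effect and mitoxantrone controls for full effect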
MITF TRPM1 HTS – increases MITF-driven TRPM1 promoter luciferase signal; AID 588334; activation, % at 12.5 µM; SK-MEL-5 TRPM1-promoter luciferase, 24 h; % of positive control, neutral wells = 0; 0.75% of 300,000 active;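 active = mean activation of at least 80% with every replicate also reaching 80%; inconclusive = mean reaches 80% but some replicate falls short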;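 note: 0% = neutral control wells and 100% = parthenolide positive control wells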
EWS-Fli block – blocks EWS/Fli oncoprotein-driven transcription. AID 651661. inhibition, % at 12.6 µM. A673 NR0B1-luciferase reporter, viability-normalised. 0.67% of 350,000 active;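 active = mean inhibition of at least 50% after viability correction, with every replicate also passing that limit; inconclusive = mean reaches 50% but only one of two replicates passes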;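 note: firefly luciferase signal divided by Alamar Blue viability fluorescence both relative to DMSO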
esBAF inh – inhibitors of esBAF chromatin remodeling in mouse ES cells; Bmi1-luciferase knock-in reporter, 24 h; 100% = twice the neutral-well signal; reporter increase, % at 12.5 µM; 2% of 350,000 active; in the data active = activation above about 40%; inconclusive = no clear call, values can overlap the other calls;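 note: 0% = median of the plate's neutral control wells and 100% = double that signal; a rise in the Bmi1 reporter signal indicates esBAF inhibition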
Wnt act – activators of Wnt/beta-catenin signaling; Wnt/beta-catenin reporter cell assay, activator, plate reader; activation, % at 9.35 µM; 1.2% of 300,000 active; in the data active = activation above about 30%, passing the limit was not always enough; inconclusive = no clear call, values can overlap the other calls;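 note: 0% = neutral control wells and 100% = positive control wells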
MITF TRPM1 inh – reduces MITF-dependent TRPM1 promoter luciferase signal. SK-MEL-5 TRPM1 promoter luciferase, 24 h. inhibition, % at 12.5 µM. 0.83% of 330,000 active;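 active = mean inhibition across replicates of 60% or more, whatever share of single replicates reaches that level; inconclusive = some that reach 60%, reason not given; inactive = mean inhibition across replicates below 60%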
Numbers without * were called inactive; ? = inconclusive; . = no result shown.

SMILES	PAX8 inh HTS	MITF TRPM1 HTS	EWS-Fli block	esBAF inh	Wnt act	MITF TRPM1 inh
O=C(C1CCOCC1)N1[C@H](CO)[C@@H]2c3ccccc3NC[C@@H]21	-16.7	.	0.6	3.3	.	.
COc1cc(NC(=O)c2c(OC)cccc2OC)ccc1NC(=O)c1cc2ccccc2o1	-87.0	93.0*	-123.1	?	1.6	-92.0
C[C@H]1CN([C@@H](C)CO)C(=O)Cc2cc(NS(=O)(=O)c3ccc(Cl)cc3)ccc2O[C@H]1CN(C)Cc1ccc(C(F)(F)F)cc1	-17.0	.	-11.0	7.3	.	.
O=C(Nc1nccs1)c1ccc(NC(=O)c2ccco2)cc1	.	76.2	.	49.8*	.	-76.6
O=C(NC1Cc2ccccc2C1)[C@H]1N[C@H]2c3ccc(C4=CCCC4)c(=O)n3C[C@H]2[C@@H]1CO	.	.	1.0	-0.3	.	.
CCC(=O)Nc1ccc2c(c1)OC[C@@H](C)N(C(=O)c1cccnc1)C[C@H](C)[C@@H](OC)CN(C)C2=O	-6.7	.	-5.9	-2.8	.	.
Oc1[nH]c2ccccc2c1N=Nc1ccc(F)cc1	-111.9	46.8	-20.5	.	?	-37.4
CC1(C)CC[C@]2(C(=O)O[C@@H]3O[C@H](CO)[C@@H](O)[C@H](O)[C@H]3O)CC[C@]3(C)C(=CCC4[C@@]5(C)CC[C@H](O[C@@H]6O[C@H](C(=O)O)[C@@H](O[C@H]7OC[C@@H](O)[C@@H](O)[C@@H]7O)[C@H](O)[C@H]6O)C(C)(C)C5CC[C@]43C)[C@@H]2C1 (some centres undefined)	-1.8	7.4	-5.3	11.0	-2.2	-10.1
O=C(O)/C=C/C(=O)Nc1cccnc1	.	-9.1	.	.	.	10.0
CCOC(=O)Nc1ccc(Oc2ccccc2)cc1	-174.1	89.9*	.	53.9*	55.0*	-86.0
C[C@@H]1CN([C@H](C)CO)C(=O)Cc2cc(NC(=O)Nc3ccccc3)ccc2O[C@@H]1CN(C)Cc1ccccc1	-16.4	.	3.3	4.7	.	.
Cc1ccc(S(=O)(=O)Nc2ccc3c(c2)C(=O)N(C)[C@H]2CC[C@@H](CC(=O)O)O[C@H]2CO3)cc1	0.2	.	-5.6	5.4	.	.
CCCCCCCOC(=O)C[N+](C)(C)CCOC1CC2CCC1(C)C2(C)C (centres undefined)	46.3	-93.7	67.4*	.	-7.2	93.8*
COCc1nc(-c2ccc(-c3ccccc3)nc2OC)no1	-172.1	.	.	66.4*	48.7*	-75.0
O=C(Nc1cccc([N+](=O)[O-])c1)c1ccc2c(c1)OCCO2	-169.0	61.7	.	.	47.3*	-65.3
C[C@@H]1CN([C@@H](C)CO)C(=O)c2cc(-c3ccncc3)cnc2O[C@@H]1CN(C)C(=O)c1ccc(F)cc1	7.1	.	4.8	-14.8	.	.
Cc1ccc(S(=O)(=O)N2CCCCC2)cc1NC(=O)Cn1ncc(Cl)c(Cl)c1=O	99.3*	-100.7	75.0*	-1.3	-27.4	100.5*
Cc1cccc(NC(=O)CSc2nccn2Cc2ccco2)c1	-168.6	65.9	.	44.0*	20.3	-61.2
CO[C@@H]1CN(C)C(=O)c2cc(NC(=O)Cc3ccccc3)ccc2OC[C@H](C)N(C(C)=O)C[C@@H]1C	3.8	.	-2.1	-2.1	.	.
COc1ccc(C#Cc2cnc3c(c2)C(=O)N([C@@H](C)CO)C[C@H](C)[C@H](CN(C)C(=O)c2ccccc2F)O3)cc1	.	.	-2.2	-1.8	.	.
CCCN(C)C[C@@H]1Oc2ncc(-c3cccc(C#N)c3)cc2C(=O)N([C@H](C)CO)C[C@H]1C	.	.	-0.9	0.7	.	.
O=C(Nc1ccccc1)N1CC(=O)N2[C@H](CO)[C@@H](c3ccc(C#Cc4cccnc4)cc3)[C@@H]2C1	-54.1	.	3.0	.	.	.
COc1ccccc1CNC(=O)C[C@@H]1CC[C@H](NC(=O)CC2CC2)[C@@H](CO)O1	-6.3	.	5.5	5.6	.	.
CN(C)c1ccc(-c2nn3c(-c4ccccc4Cl)nnc3s2)cc1	44.5	.	.	-19.6	.	28.1
COc1ccccc1NC1=Nc2cccc3cccc1c23	91.4*	.	-11.6	-0.9	5.6	.
SMILES	PAX8 inh HTS	MITF TRPM1 HTS	EWS-Fli block	esBAF inh	Wnt act	MITF TRPM1 inh
CC(=O)O[C@H]1C(=O)[C@@]2(C)C([C@H](OC(=O)c3ccccc3)[C@]3(O)C[C@H](OC(=O)[C@H](O)[C@@H](NC(=O)c4ccccc4)c4ccccc4)C(C)=C1C3(C)C)[C@]1(OC(C)=O)CO[C@@H]1C[C@H]2O (some centres undefined)	.	.	54.5*	-3.0	1.7	.
C[C@@H]1CN([C@H](C)CO)C(=O)c2cc(/C=C/c3ccccc3)cnc2O[C@@H]1CN(C)C(=O)C1CC1	74.2*	.	-14.2	.	.	.
Cc1ccc(S(=O)(=O)Nc2ccc3c(c2)C(=O)N([C@@H](C)CO)C[C@@H](C)[C@H](CN(C)C(=O)NC2CCCCC2)OCCCC[C@H](C)O3)cc1	-5.9	.	-1.3	-1.8	.	.
O=C(N[C@H]1CC[C@H](CCNS(=O)(=O)Cc2ccccc2)O[C@H]1CO)c1cnccn1	-4.9	.	4.7	3.1	.	.
Cc1ccc(S(=O)(=O)N[C@@H]2CC[C@@H](CC(=O)N3CCC(Cc4ccccc4)CC3)O[C@H]2CO)cc1	19.3	.	-2.2	1.9	.	.
O=C(Nc1ccccc1O)c1cc2cc(Br)ccc2oc1=O	-109.0	100.5*	-85.3	20.4	?	-95.9
O=C(Cn1ncc(Cl)c(Cl)c1=O)N1CCN(S(=O)(=O)c2ccc3ccccc3c2)CC1	97.2*	-88.1	.	-13.7	-22.1	89.1*
CCOC(=O)Nc1ccc2c(c1)N(C(=O)CCN1CCOCC1)c1ccccc1S2=O (centres undefined)	106.1*	.	.	-14.3	-11.5	14.6
C[C@H]1CCCCO[C@H](CN(C)CC2CCCCC2)[C@@H](C)CN([C@@H](C)CO)C(=O)c2cc(NC(=O)NC3CCCCC3)ccc2O1	32.6	.	-2.1	-0.8	.	.
O=C(Cn1cnc2c(NCc3ccccc3)ncnc21)NCc1ccccc1	18.4	-35.9	55.6*	-16.4	-1.6	38.2
COc1cc(OC)c(NC(=O)c2ccccc2F)cc1Cl	-10.3	1.4	-8.1	15.0	2.5	-3.7
CC[n+]1c(C=C2C=C(C)OC(C)=C2)sc2ccccc21	84.5*	-74.6	?	-0.4	-2.6	73.9*
CCn1c([N+](=O)[O-])nc2c1c(=O)[nH]c(=O)n2C	69.2*	-24.6	9.4	-1.8	-3.0	25.7
CCCCNc1c(-c2ccc(SC3CCCCC3)cc2)nc2ccccn12	-217.0	34.8	-46.9	25.5	37.0*	-29.6
Cc1ccc(N=Nc2ccc(O)c3ncccc23)cc1C	5.8	-35.6	-24.1	.	1.3	39.5
CCOc1cccc(C(=O)Nc2ccc3c(c2)OCCO3)c1	-12.3	.	-15.0	-44.5	41.8*	-24.2
CNC[C@H]1Oc2ncc(-c3cccc(F)c3)cc2C(=O)N([C@H](C)CO)C[C@H]1C	.	.	-9.0	4.1	.	.
BrC(=C\c1ccccc1)/C=N/Nc1ccc2nncn2n1	-3.9	.	-3.1	.	?	1.0
CC(C)NC(=O)N[C@H]1C=C[C@H](CC(=O)N2CCCCC2)O[C@H]1CO	0.7	.	3.0	1.5	.	.
CCOc1ccc(C(=O)Nc2ccc3[nH]ncc3c2)cc1	-9.8	55.5	1.5	-37.4	54.6*	-56.4
O=C(Nc1ccc2nc(-c3ccccc3)[nH]c2c1)c1cccs1	.	70.1	-126.0	35.3	0.7	-67.0
O=C(Nc1ccc(Cl)cc1)Nc1ccc(N2CCCC2)c(S(=O)(=O)Nc2ccccc2Cl)c1	100.5*	-69.9	.	.	-16.1	70.7*
CN(C)S(=O)(=O)c1cccc(NC(=O)COc2ccc(C(=O)c3ccccc3)cc2)c1	3.6	-16.3	34.6	3.1	-3.2	18.6
CCN(C(=O)COC(=O)c1c2c(nc3ccccc13)/C(=C/c1ccccc1)CC(C)C2)C1CCS(=O)(=O)C1 (centres undefined)	67.4*	-12.1	.	.	-6.1	12.0
COC(=O)c1nn(-c2cccc(C)c2)c2nnc(Cc3ccc(C)cc3)c(=O)n12	2.6	1.8	.	.	-6.2	-8.5
C[C@@H]1CN([C@H](C)CO)C(=O)c2cc(NC(=O)Nc3ccc(C(F)(F)F)cc3)ccc2O[C@@H](C)CCCCO[C@@H]1CN(C)Cc1ccc(Cl)c(Cl)c1	86.0*	.	4.9	6.2	.	.
CCCCCCC[C@@H](C/C=C/CCC(=O)N(C)C/C(=C/Cl)C/C(=C\C(=O)N1CC(OC)=CC1=O)OC)OC	50.0	-75.8	-4.4	-8.3	-2.8	75.0*

Source: PubChem
